Screening results from PubChem.
Cycloheximide cs: counter-screen hit for Shiga toxin inhibitors, cycloheximide; max response, %; cell reporter, cycloheximide protein synthesis inhibition counterscreen; hit rate 12% among 300,000; AID 2314; in the data active means max response mostly above about 13%, no sharp cut-off; inactive means mostly below about 14%; further: read at 38.3 µM for the half of the compounds with a filed dose; 0% is about no effect
Pf growth 96h: inhibits malaria parasite growth, 96 h; P. falciparum luciferase reporter growth, 96 h; Potency, µM (highest dose often 28.7 µM), for the others: at the highest dose activity change, negative = inhibition, most hits filed as inhibitors; hit rate 6.9% among 320,000; further: potency means the concentration at half of the fitted maximal effect; on the % scale 0 is the no-effect control and ±100 the full control effect
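Plates of compound plus infected erythrocytes (2% hematocrit, 0.05% parasitemia final) incubate 96 hours, 37 C, 5% CO2. Detection reagent added; reduced luminescence from the parasites' luciferase reporter flags inhibition.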
Shiga inhibitor: blocks Shiga toxin action in Vero cells. inhibition, % at 38.7 µM. Vero cells, Shiga toxin protein synthesis inhibition reporter. hit rate 9.2% among 290,000. AID 2315; in the data active means inhibition mostly above about 28%, no sharp cut-off; inactive means mostly below about 43%; further: 0% is about no effect
Pf growth 48h: inhibits P. falciparum growth in the first generation, 48 h | P. falciparum luciferase growth in erythrocytes, 48 h | AID 504832 | hit rate 5.9% among 310,000 | Potency, µM (highest dose often 28.7 µM), inactives show at the highest dose activity change, negative = inhibition, actives largely listed as inhibitors; further: potency means the concentration at half of the fitted maximal effect; on the % scale 0 is the no-effect control and ±100 the full control effect
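First compound was added to culture medium, then infected red cells at 0.1% parasitemia and 2% hematocrit (final). After incubation at 37 C under 5% CO2, luciferase detection reagent was dispensed and light output recorded.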
NS1 inh: inhibitors of influenza NS1 protein function. AID 2326. Potency, µM (highest dose often 46.1 µM), without a hit: at the top dose activity, positive = more growth. hit rate 0.4% among 270,000; calls by dose curve; further: potency means the concentration at half of the fitted maximal effect; actives are rising curves; nearly all actives have a fitted effect of over 50% in size
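In this qHTS, NS1 from influenza A is expressed in budding yeast, where it slows growth. Cells are switched from glucose to 2% galactose medium (pH 6.0, -URA), treated with compound, and growth recovery is read at OD600.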
* = called active by the depositor. Shown are actives, neighbours in structure and some others; about 21% of the full set was active somewhere. Unless noted, the call rests on the fitted dose curve; in most records, active means well fitted inhibition curve with a large enough effect; inconclusive means small, poorly fitted or top-dose-only effect, or another doubt; inactive means no such curve, though single readings can be large or run the other way.

How did CCc1noc(C)c1C(=O)NNC(=O)COc1cc(C)ccc1C do in these assays?
Pf growth 96h: -10.4%; Pf growth 48h: 7.5%

How did Nc1cc(N)nc(SCC(=O)Nc2ccccc2N2CCOCC2)n1 do in these assays?
Cycloheximide cs: -2.8; Pf growth 96h: -6.8%; Shiga inhibitor: 3.8; Pf growth 48h: -2.9%; NS1 inh: -4.2%

Results for O=[N+]([O-])c1ccc2c(c1N1CCCCC1)=NC1(CCCCC1)[N+]=2[O-] ?
Cycloheximide cs: 1.9; Pf growth 96h: 11.7%; Shiga inhibitor: 1.8; Pf growth 48h: 0.7%; NS1 inh: 5.0%

What do the screens show for `Cc1cccc(C)c1NC(=O)C1(N(Cc2ccco2)C(=O)CC2NC(=O)NC2=O)CCCC1` (stereo unspecified)?
Cycloheximide cs: -2.0; Pf growth 96h: 70.7%; Shiga inhibitor: -2.5; Pf growth 48h: 6.4%; NS1 inh: 1.6%

What do the screens show for `Cc1nnc(NC(=O)c2cc3n(n2)C(C(F)(F)F)CC(C2CC2)N3)s1` (stereo unspecified)?
Cycloheximide cs: -2.4; Pf growth 96h: -95.1%; Shiga inhibitor: -0.4; Pf growth 48h: -7.8%; NS1 inh: -7.4%

What do the screens show for `Cc1ccc(NCCC(=O)c2cccs2)cc1Cl`?
Cycloheximide cs: 29.2*; Pf growth 96h: 157.0%; Shiga inhibitor: 53.3*; Pf growth 48h: 25.4%; NS1 inh: 17.8%

What do the screens show for `Cc1cc(OCc2cc(C(=O)N3CCN(CC4CC4)CC3)no2)cc(C)c1Cl`?
Cycloheximide cs: 14.3; Pf growth 96h: inconclusive; Shiga inhibitor: 25.1; Pf growth 48h: -22.5%; NS1 inh: -19.6%

What do the screens show for `CC(C)c1ccc(S(=O)(=O)N2CCN(C(=O)n3ccnc3)CC2)cc1`?
Pf growth 96h: 5.22µM*; Pf growth 48h: inconclusive

What do the screens show for `Cc1cccc(NC(=O)COc2ccc(Br)cc2/C=N/O)c1`?
Cycloheximide cs: 75.4*; Pf growth 96h: inconclusive; Shiga inhibitor: 120.8*; Pf growth 48h: 216.8%; NS1 inh: -10.6%

What do the screens show for `CCc1cccc2c(C(=O)COC(=O)/C=C/c3ccccc3OC)c[nH]c12`?
Cycloheximide cs: -1.2; Pf growth 96h: 13.1µM*; Shiga inhibitor: 20.1; Pf growth 48h: inconclusive; NS1 inh: 16.4%

How did CCN(CC)C(=O)CSc1nc2ncccc2[nH]1 do in these assays?
Cycloheximide cs: -2.0; Pf growth 96h: 11.7µM*; Shiga inhibitor: 11.5; Pf growth 48h: 35.7%; NS1 inh: 1.1%

What do the screens show for `CC(C)(C)c1ccc(OCC(=O)Nc2ccncc2)c(Br)c1`?
Cycloheximide cs: 31.2*; Pf growth 96h: inconclusive; Shiga inhibitor: 99.9*; Pf growth 48h: 26.5%; NS1 inh: -88.0%

Results for COc1ccc(C2C3=C(CCCC3=O)N(CC(=O)O)C3=C2C(=O)CCC3)cc1Cl ?
Cycloheximide cs: -1.5; Pf growth 96h: -17.3%; Shiga inhibitor: -7.8; Pf growth 48h: 37.0%; NS1 inh: 18.8%

Results for CC(C)(C)OC(=O)N/N=C/c1c[nH]c2ccccc12 ?
Cycloheximide cs: 55.6*; Pf growth 96h: 18.4%; Shiga inhibitor: 72.9*; Pf growth 48h: 1.8%; NS1 inh: -4.3%

Results for Cc1nn2c(COc3ccc(NC(=O)c4ccccc4Cl)cc3)nnc2c2ccccc12 ?
Cycloheximide cs: 10.5; Pf growth 96h: 4.15µM*; Shiga inhibitor: 21.5; Pf growth 48h: 11.7µM*; NS1 inh: inconclusive

How did Cc1ccc(C(=O)NNC(=O)/C=C\C(=O)O)cc1 do in these assays?
Cycloheximide cs: 41.8*; Pf growth 96h: 24.6%; Shiga inhibitor: 70.0*; Pf growth 48h: 0.0%; NS1 inh: -3.2%

How did COc1ccccc1N1CCN(S(=O)(=O)CC23CCC(CC2=O)C3(C)C)CC1 (stereo unspecified) do in these assays?
Cycloheximide cs: -1.6; Pf growth 96h: inconclusive; Shiga inhibitor: -13.6; Pf growth 48h: -22.4%; NS1 inh: -19.2%

What do the screens show for `CC(C)(C)c1ccc(C(=O)Nc2ccc(C=C(C#N)C#N)cc2)cc1`?
Cycloheximide cs: 72.0*; Pf growth 96h: 164.9%; Shiga inhibitor: 153.6*; Pf growth 48h: 135.0%; NS1 inh: -14.9%

How did Cc1ccc(CNC(=O)CC(C)S(=O)(=O)c2ccc3c(c2)NC(=O)CO3)cc1 (stereo unspecified) do in these assays?
Cycloheximide cs: -2.4; Pf growth 96h: 9.28µM*; Shiga inhibitor: -7.1; Pf growth 48h: 5.7%; NS1 inh: -9.0%

How did CCOC(=O)N1CCN(C(=O)CN(c2cc(Cl)ccc2OC)S(=O)(=O)c2ccccc2)CC1 do in these assays?
Cycloheximide cs: -5.4; Pf growth 96h: inconclusive; Shiga inhibitor: -5.2; Pf growth 48h: inconclusive; NS1 inh: -17.6%

How did Cc1n[nH]c(C)c1CN(C)C(=O)C1CCC(=O)N(CCc2cccc(F)c2)C1 (stereo unspecified) do in these assays?
Cycloheximide cs: -3.3; Pf growth 96h: -12.4%; Shiga inhibitor: -1.2; Pf growth 48h: 14.1%; NS1 inh: 5.9%

What do the screens show for `CCCNC(=O)c1ccc(CN2CCc3ccccc3C2)cc1`?
Cycloheximide cs: -1.8; Pf growth 96h: 249.0%; Shiga inhibitor: 9.3; Pf growth 48h: 10.4µM*; NS1 inh: -1.2%

Results for COc1ccc(S(=O)(=O)NCC(c2cccnc2)N2CCN(c3ccccc3)CC2)cc1C (stereo unspecified) ?
Cycloheximide cs: -4.0; Pf growth 96h: inconclusive; Shiga inhibitor: -8.3; NS1 inh: -64.5%

Results for O=S(=O)(O)c1cc(O)c2c(N=Cc3ccccc3O)cc(S(=O)(=O)O)cc2c1 ?
NS1 inh: -0.3%

How did CCOc1ccc(NC(=O)C2CCCN(c3cnccn3)C2)cc1 (stereo unspecified) do in these assays?
Cycloheximide cs: 6.3; Pf growth 96h: 17.0%; Shiga inhibitor: -7.8; Pf growth 48h: -14.6%; NS1 inh: -2.5%

Results for COc1ccc(CN(C)C(C)C(=O)Nc2ccc(S(=O)(=O)N3CCCCC3)cc2)cc1F (stereo unspecified) ?
Pf growth 96h: inconclusive; Pf growth 48h: 10.4µM*

Results for N#Cc1ccc(-c2cccnc2)nc1SCc1ccc(Cl)c(Cl)c1 ?
Cycloheximide cs: -2.5; Pf growth 96h: inconclusive; Shiga inhibitor: -4.2; Pf growth 48h: 9.28µM*; NS1 inh: 3.8%

What do the screens show for `Cc1ccc(Cl)c(N/C=C/C(=O)c2ccccc2)c1`?
Cycloheximide cs: 68.2*; Pf growth 96h: 344.7%; Shiga inhibitor: 65.9*; Pf growth 48h: 195.8%; NS1 inh: -46.8%

How did CCCCCc1ccc(-c2ccc(/C=C/C(=O)O)cc2)nc1 do in these assays?
Cycloheximide cs: 44.2*; Pf growth 96h: 25.2%; Shiga inhibitor: 55.4*; Pf growth 48h: 72.2%; NS1 inh: -33.2%

How did COC(=O)c1cc(S(=O)(=O)N2CCN(c3ccc(F)cc3)CC2)cn1C do in these assays?
Cycloheximide cs: -6.9; Pf growth 96h: 9.28µM*; Shiga inhibitor: -2.5; Pf growth 48h: 29.0%; NS1 inh: 2.6%

How did Cc1cccc(NC(=S)Nc2cccc3ccccc23)c1 do in these assays?
Cycloheximide cs: 32.0*; Pf growth 96h: inconclusive; Shiga inhibitor: 95.3*; Pf growth 48h: 10.4µM*; NS1 inh: -24.5%

What do the screens show for `Cc1ccc(NC(=O)c2cc3ccccc3o2)cc1S(=O)(=O)N(C)C`?
Cycloheximide cs: 53.8*; Shiga inhibitor: 78.5; Pf growth 48h: 187.6%; NS1 inh: 10.1%

Results for CC1CC(O)C(C)CN1 (stereo unspecified) ?
Cycloheximide cs: -1.6; Pf growth 96h: 34.3%; Shiga inhibitor: -3.7; Pf growth 48h: 20.1%; NS1 inh: 0.5%

Results for CCN1CCCC1CNC(=O)CS(=O)(=O)Cc1nc(-c2ccccc2C)oc1C (stereo unspecified) ?
Cycloheximide cs: -4.1; Pf growth 96h: -16.1%; Shiga inhibitor: 7.9; Pf growth 48h: 11.7µM*; NS1 inh: -12.2%

Results for CCc1ccc(NC(=O)C2CCN(C(=O)[C@@H]3Cc4ccccc4CN3)CC2)cc1 ?
Cycloheximide cs: 34.3*; Pf growth 96h: inconclusive; Shiga inhibitor: 59.7*; Pf growth 48h: -23.0%; NS1 inh: inconclusive
